Counter-ions that a name gives are not always drawn. Over roughly 2,000 compounds, “fractional viability relative to vehicle” has its median near 0.91; the lowest 2% begin near 0.045. Many of the other results were omitted from the sample, so the lowest values are more common in it than they were.
Test system: TYKNU
Test: fractional viability relative to vehicle; TYKNU is a high-grade serous ovarian cancer line; higher = less growth inhibition
Conditions: 72 h
Summary of the method: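 TYKNU control cells or lentiCRISPRv2 knockout derivatives were plated at 500 cells per well in duplicate into drug-stamped 384-well plates holding a ~2100-compound library at 2 or 10 μM. Culture was in RPMI 1640 with 10% FBS at 37 °C in 5% CO2, with 72 h of drug treatment. Viability was measured by Cell Titer Glo luminescence, and the averaged duplicate treatment wells were normalised to duplicate control wells at the same plate position.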

[1] = 2uM, genotype: DNM1L knockout (sgDNM1L #1)
[2] = 2uM, genotype: sgCTRLA1 (non-targeting control)
[3] = 10uM, genotype: DNM1L knockout (sgDNM1L #1)
[4] = 10uM, genotype: sgCTRLA1 (non-targeting control)

| Compound | fractional viability [1] | fractional viability [2] | fractional viability [3] | fractional viability [4] |
| --- | --- | --- | --- | --- |
| C[C@@H]1CC[C@@]2(OC1)O[C@H]1C[C@H]3[C@@H]4CC=C5C[C@@H](O[C@@H]6O[C@H](CO)[C@@H](O[C@@H]7O[C@@H](C)[C@H](O)[C@@H](O)[C@H]7O)[C@H](O)[C@H]6O[C@@H]6O[C@@H](C)[C@H](O)[C@@H](O)[C@H]6O)CC[C@]5(C)[C@H]4CC[C@]3(C)[C@H]1[C@@H]2C [Dioscin] | 0.0559 | 0.0816 | 0.0468 | 0.0196 |
| Cc1cc2c(C(C)C)c(O)c(O)c(C=O)c2c(O)c1-c1c(C)cc2c(C(C)C)c(O)c(O)c(C=O)c2c1O [Gossypol] | 0.9 | 1.04 | 0.253 | 0.247 |
| CCN(Cc1ccc(Cl)nc1)/C(=C/[N+](=O)[O-])NC [Nitenpyram] | 0.733 | 1.08 | 0.638 | 0.862 |
| Cc1ccc(-n2nccn2)c(C(=O)N2CCN(c3nc4cc(Cl)ccc4o3)CC[C@H]2C)c1 [Suvorexant (MK-4305)] | 0.969 | 1.14 | 0.861 | 1.04 |
| CC(C)=CCC[C@]1(C)C=Cc2c(O)c3c(c(CC=C(C)C)c2O1)O[C@]12C(=C[C@@H]4C[C@H]1C(C)(C)O[C@@]2(C/C=C(/C)C(=O)O)C4=O)C3=O [Gambogic Acid] | 0.068 | 0.0361 | 0.0214 | 0.00876 |
| CN(C)Cc1c[nH]c2ccccc12 [Gramine] | 0.908 | 1.14 | 0.859 | 0.971 |
| [O-][n+]1ccccc1[S-].[O-][n+]1ccccc1[S-].[Zn+2] [Zinc Pyrithione] | 0.0424 | 0.0207 | 0.0251 | 0.0128 |
| Cc1sc2c(c1C)C(c1ccc(Cl)cc1)=N[C@@H](CC(N)=O)c1nnc(C)n1-2 | 0.35 | 0.412 | 0.319 | 0.408 |
| c1ccc([C@@H]2C[C@H]2NC2CCNCC2)cc1 | 0.728 | 0.964 | 0.712 | 0.824 |
| CC(=O)Nc1ccc(Cc2ccc(NC(C)=O)cc2)cc1 | 0.759 | 0.99 | 0.747 | 0.791 |
| O=C(O[C@H]1C[C@H]2CC[C@@H](C1)[N+]21CCCC1)C(O)(c1ccccc1)c1ccccc1 [Trospium chloride] | 0.962 | 1.06 | 0.908 | 1.09 |
| Cc1cccc(Cc2c[nH]cn2)c1C [Detomidine HCl] | 1.07 | 1.01 | 0.798 | 1.1 |
| CN[C@@H]1C[C@H]2O[C@@](C)([C@@H]1OC)n1c3ccccc3c3c4c(c5c6ccccc6n2c5c31)C(=O)NC4 [Staurosporine] | 0.092 | 0.066 | 0.0336 | 0.0269 |
| Cn1c(COP(=O)(NCCBr)NCCBr)cnc1[N+](=O)[O-] | 1.47 | 1.27 | 0.89 | 1.27 |
| CCN(CC)C(=O)c1ccc(C2=CC3(CCNCC3)Oc3cccc(O)c32)cc1 | 1.05 | 1.03 | 0.914 | 0.931 |
| C[C@@H]1O[C@@H](O[C@H]2C[C@@H](O)[C@]3(CO)[C@H]4[C@H](O)C[C@]5(C)[C@@H](C6=CC(=O)OC6)CC[C@]5(O)[C@@H]4CC[C@]3(O)C2)[C@H](O)[C@H](O)[C@H]1O [Ouabain] | 0.05 | 0.0369 | 0.0346 | 0.0311 |
| N#C[C@H](O[C@@H]1O[C@H](C(=O)O)[C@@H](O)[C@H](O)[C@H]1O)c1ccccc1 [Laetrile] | 0.984 | 1.23 | 0.709 | 1.16 |

| Compound | fractional viability [1] | fractional viability [2] | fractional viability [3] | fractional viability [4] |
| --- | --- | --- | --- | --- |
| COc1cc(-n2c(=S)[nH]c3ccccc3c2=O)c(Cl)cc1Cl [Mdivi-1] | 0.879 | 0.994 | 0.654 | 0.851 |
| Cc1cccc(C)c1NC(=O)CN1CCCC1=O [Nefiracetam] | 0.909 | 1.08 | 1.02 | 1.16 |
| CC(C)N(CCNC(=O)CN1CCCC1=O)C(C)C [Pramiracetam] | 0.94 | 1.16 | 0.882 | 1.02 |
| C[C@@H]1[C@H](O)[C@@H](C)/C=C/C=C/CC/C=C/C=C/C=C/C=C/[C@H](O[C@H]2O[C@@H](C)[C@H](O)[C@@H](N)[C@H]2O)C[C@@H]2O[C@](O)(C[C@@H](O)[C@H](O)CC[C@@H](O)C[C@@H](O)C[C@@H](O)CC(=O)O[C@H]1C)C[C@H](O)[C@H]2C(=O)O [Nystatin (Fungicidin)] | 0.929 | 1.11 | 0.854 | 1.03 |
| O=C(O)c1nn(Cc2ccc(Cl)cc2Cl)c2ccccc12 [Lonidamine] | 0.961 | 1.06 | 0.87 | 1.16 |
| Cc1sc2c(c1C)C(c1ccc(Cl)cc1)=N[C@@H](CC(=O)OC(C)(C)C)c1nnc(C)n1-2 | 0.37 | 0.516 | 0.278 | 0.394 |
| O=C(O)CNC(=O)c1c(O)c2ccccc2n(Cc2ccccc2)c1=O | 1.04 | 1.17 | 0.762 | 1 |
| O=c1[nH]c2ccc(Cl)cc2c(N[C@@H]2CN3CCC2CC3)c1-c1nc2ccccc2[nH]1 | 0.154 | 0.195 | 0.0777 | 0.0446 |
| O=S(=O)(CC1CS1)c1ccc(Oc2ccccc2)cc1 (stereo unspecified) | 0.744 | 0.851 | 0.163 | 0.172 |
| C[C@](O)(COc1ccc(C#N)cc1)C(=O)Nc1ccc(C#N)c(C(F)(F)F)c1 | 1 | 1.13 | 0.879 | 1.03 |
| CCN1CCN(C(=O)Cc2ccc(Nc3ncc(F)c(Nc4ccc(C(=O)Nc5ccccc5Cl)cc4)n3)cc2)CC1 [Aurora A Inhibitor I] | 0.904 | 0.926 | 0.0479 | 0.0775 |
| NC(=O)CN1CC(O)CC1=O (stereo unspecified) [Oxiracetam] | 0.755 | 1.16 | 0.688 | 0.976 |
| C#C[C@]1(O)C=C[C@H]2[C@@H]3CCC4=CC(=O)CC[C@@H]4[C@H]3CC[C@@]21CC [Gestodene] | 1.13 | 1.04 | 0.861 | 0.945 |
| CC1=C(O)C(=O)C=C2C1=CC=C1[C@@]2(C)CC[C@@]2(C)[C@@H]3C[C@](C)(C(=O)O)CC[C@]3(C)CC[C@]12C [Celastrol] | 0.0457 | 0.0557 | 0.0154 | 0.0139 |
| CC(C)(C)c1cc(C=C(C#N)C#N)cc(Br)c1O | 1.21 | 1.08 | 1.09 | 0.939 |
| CCOc1ccccc1-n1c(C(C)N2CCN(C(=O)COc3ccc(Cl)cc3)CC2)nc2ccccc2c1=O (stereo unspecified) [Erastin] | 0.123 | 0.0716 | 0.0411 | 0.0416 |
| O=[N+]([O-])/C=C/c1ccc2c(c1)OCO2 | 0.362 | 0.336 | 0.0604 | 0.0474 |
